# Screens deposited in PubChem BioAssay by National Center for Advancing Translational Sciences (NCATS).
# This excerpt belongs to a sample that is enriched for hits.
# SARS PLP yeast = qHTS of Yeast-based Assay for SARS-CoV PLP; S. cerevisiae expressing SARS-CoV PLpro, growth rescue; Potency, µM (series often up to 32.9 µM), most hits filed as activators; 330,000 tested, 0.19% active; AID 485353, 2010; note: nearly all actives have a fitted effect of over 55% in size
# Cycloheximide cs = Cycloheximide Counterscreen for Small Molecule Inhibitors of Shiga Toxin. cell reporter, cycloheximide protein synthesis inhibition counterscreen. 300,000 tested, 12% active. max response, %. AID 2314, 2010; in the data active = max response mostly above about 13%, no sharp cut-off; inactive = mostly below about 14%; note: read at 38.3 µM for the half of the compounds with a filed dose
# NS1 function inh = qHTS Assay for Inhibitors of Influenza NS1 Protein Function. Potency, µM (doses to about 46.1 µM). 270,000 tested, 0.4% active. AID 2326, 2010; note: actives are rising curves; nearly all actives have a fitted effect of over 50% in size
#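 In this qHTS, NS1 from influenza A is expressed in budding yeast, where it slows growth. Cells are switched from glucose to 2% galactose medium (pH 6.0, -URA), treated with compound, and growth recovery is read at OD600.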
# LmPK inh = qHTS Assay for Inhibitors of Leishmania Mexicana Pyruvate Kinase (LmPK) | Q27686 | purified LmPK, Kinase-Glo ATP luminescence, 1 h | Potency, µM (highest dose often 57.5 µM), actives largely listed as inhibitors | 290,000 tested, 0.37% active; active = well fitted curve in the direction sought with a large enough effect; an effect the other way counts as inactive or inconclusive
# Target sequence (Q27686 whole entry, looked up): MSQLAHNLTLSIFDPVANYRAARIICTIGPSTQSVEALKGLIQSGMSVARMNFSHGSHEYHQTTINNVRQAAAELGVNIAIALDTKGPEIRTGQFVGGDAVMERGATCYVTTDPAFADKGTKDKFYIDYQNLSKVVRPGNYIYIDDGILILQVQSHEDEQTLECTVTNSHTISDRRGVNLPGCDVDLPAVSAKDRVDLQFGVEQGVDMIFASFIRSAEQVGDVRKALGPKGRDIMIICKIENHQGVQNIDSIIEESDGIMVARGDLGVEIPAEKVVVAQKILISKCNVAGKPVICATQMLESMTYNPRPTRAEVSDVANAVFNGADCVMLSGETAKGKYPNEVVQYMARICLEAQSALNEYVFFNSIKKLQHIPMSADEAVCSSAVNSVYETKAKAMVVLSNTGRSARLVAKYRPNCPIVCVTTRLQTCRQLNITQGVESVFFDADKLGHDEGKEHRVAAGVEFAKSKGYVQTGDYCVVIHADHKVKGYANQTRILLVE
#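 Purified LmPK (0.1 nM) converted ADP (0.1 mM) to ATP with PEP (0.5 mM) in imidazole buffer pH 7.2 with KCl and MgCl2, 1 h at room temperature. ATP was read by Kinase-Glo luminescence; data normalized to uninhibited and no-enzyme controls.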
# TbPYK inhibitor = qHTS of Trypanosoma Brucei Inhibitors | pyruvate kinase (Trypanosoma brucei), Q57TT1 | TbPYK enzyme, Kinase-Glo Plus ATP luminescence, 45 min | Potency, µM (titrated, usually from 76.8 µM), most hits filed as inhibitors | 410,000 tested, 0.12% active; active = well fitted curve in the direction sought with a large enough effect; an effect the other way counts as inactive or inconclusive; note: nearly all actives have a fitted effect of over 50% in size
#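 Glycolytic pyruvate kinase of T. brucei was incubated with substrate, test compound and 130 uM ADP for 45 minutes at room temperature. Luminescent Kinase-Glo Plus signal was measured after 10 minutes.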
# Shiga toxin inh = A qHTS for Small Molecule Inhibitors of Shiga Toxin | Vero cells, Shiga toxin protein synthesis inhibition reporter | inhibition, % at 38.7 µM | 290,000 tested, 9.2% active | AID 2315, 2010; in the data active = inhibition mostly above about 28%, no sharp cut-off; inactive = mostly below about 43%
# Hits are given with their value; i = inactive; nt = no result shown; [ ] = remark or other dose. Unless noted, calls come from the whole dose curve.
SMILES,SARS PLP yeast,Cycloheximide cs,NS1 function inh,LmPK inh,TbPYK inhibitor,Shiga toxin inh
COc1ccc2oc(C(=O)N(C)Cc3ccc4c(c3)OCCO4)c(C)c2c1,i,nt,nt,nt,i,nt
COc1ccc(CC(=O)Cc2ccc(OC)c(OC)c2)cc1OC,nt,nt,nt,nt,i,nt
COc1cccc(NC(=O)CN(C)C(=O)c2ccc(-c3ccccc3Cl)o2)c1,i,11,i,i,i,i
O=C(CNC(=O)c1ccc(Cl)cc1Cl)OCc1nc2ccccc2s1,i,i,i,i,i,i
CCOC(=O)c1cc(-c2ccccc2)n(-c2cccc(C(=O)NC(C)CC)c2)c1C (centres undefined),nt,nt,nt,nt,i[15.4 µM],nt
N#Cc1nc(-c2ccc(COc3ccccc3)o2)oc1NCc1cccnc1,nt,nt,nt,nt,i,nt
COc1ccc(CCNS(=O)(=O)c2ccc(Br)s2)cc1,i,29,i,i,i,39
O=P1(O)C=C(c2ccccc2)OC(c2ccccc2)=C1,i,67,i,i,i,146
Cc1cc(Br)cc(/C=N/NC(=O)c2ccc3c(c2)OCO3)c1O,i,17.3,i,i,i,25.7
COc1ccc(NCC(=O)N/N=C/c2ccc3c(c2)OCCO3)cc1,i,22,i,i,i,i
CCCCc1nc(S(=O)(=O)c2ccc(Cl)cc2)c(N2CCOCC2)o1,i,27,i,i,i,34
O=C(CCn1cccn1)Nc1ccc(-c2ccno2)cc1,i,33.1,i,i,i,34.1
COc1ccc(-c2csc(CCn3nc(C)cc3C)n2)cc1,i,20,nt,i,i,i
CCc1ccc(CCN2CCCCC2)nc1,nt,nt,i,nt,nt,nt
CCN1CCCC1CNC(=O)C(=O)Nc1ccccc1 (centres undefined),i,29.4,nt,i,i,85.6
COc1cc(/C=C/C(=O)c2ccc(O)cc2O)ccc1O,nt,31.9,nt,nt,nt,67.8
CC(=O)c1cccc(NC(=O)c2ccc(Br)o2)c1,i,24.5,i,i,i,62.7
COc1cccc(NC(=O)c2nn(C)c(C(=O)Nc3cccc(OC)c3)c2[N+](=O)[O-])c1,i,i,i,i,i,i
COc1ccc(CCNC(=O)CSc2nnc(-c3ccccc3)o2)cc1OC,i,i,i,i,i,i
